Data as given in PubChem BioAssay (Tox21).
“And” between values parts separate entries of the source, which are not always exact repeats. Identical values can stand only once. Records with an inconclusive call do not appear. A call without a number means that no potency is given here. The source holds several records for some structures; these can differ, active in one and inactive in another. The source made the active and inactive calls. Calls come from the whole dose curve; as a rule, active = well fitted curve in the direction sought with a large enough effect in the repeat runs; inconclusive = weak or mixed curves; inactive = no such curve, though single readings can be large; an effect the other way counts as inactive or inconclusive.

Tests used:
[1] = A CellTox Green Cytotoxicity Assay to monitor cytotoxicity in HEK293 cells - 32 hour (AID 1224881); note: nearly all actives have a fitted effect of over 40% in size
In short: (§1)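 Cytotoxicity was tracked continuously in HEK293 cells by a DNA-binding dye excluded from viable cells. Compounds were transferred in DMSO 5 h after seeding; fluorescence was recorded at intervals up to 40 h.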

[2] = A CellTox Green Cytotoxicity Assay to monitor cytotoxicity in HepG2 cells - 0 hour (AID 1224882); note: nearly all actives have a fitted effect of over 35% in size
In short: (§2)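 Real-time, homogeneous cytotoxicity readout: dead-cell DNA staining by CellTox Green in HepG2 monolayers, fluorescence measured at timed intervals up to 40 h of continuous compound exposure.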

[3] = A CellTox Green Cytotoxicity Assay to monitor cytotoxicity in HepG2 cells - 32 hour (AID 1224883); note: nearly all actives have a fitted effect of over 50% in size
In short: as §2

[4] = A CellTox Green Cytotoxicity Assay to monitor cytotoxicity in HEK293 cells - 8 hour (AID 1224884); note: nearly all actives have a fitted effect of over 35% in size
In short: as §1

[5] = qHTS RealTime-Glo MT Cell Viability Assay in HepG2 cells - 16 hour (AID 1224885); note: nearly all actives have a fitted effect of over 50% in size
In short: (§3)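 HepG2 cells (600/well) were dispensed with RealTime-Glo reagents, incubated 5 h at 37 °C, then treated with compounds in DMSO for up to 40 h. Nonlytic NanoLuc luminescence reflecting viable cells was read at each stated time point.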

[6] = qHTS RealTime-Glo MT Cell Viability Assay in HEK293 cells - 24 hour (AID 1224886); note: nearly all actives have a fitted effect of over 50% in size
In short: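 HEK293 cells seeded with NanoLuc/prosubstrate reagent, rested 5 h at 37 C, then dosed and kept at 37 C up to 40 h. Nonlytic real-time luminescence from viable cells read at 0, 8, 16, 24, 32 and 40 h.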

[7] = qHTS RealTime-Glo MT Cell Viability Assay in HEK293 cells - 8 hour (AID 1224887); note: nearly all actives have a fitted effect of over 50% in size
In short: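 Nonlytic bioluminescent viability monitoring. HEK293 at 600 cells/well with reagent; 5 h settle; compound transfer by pintool; plates held at 37 C and read at set time points.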

[8] = A CellTox Green Cytotoxicity Assay to monitor cytotoxicity in HepG2 cells - 8 hour (AID 1224890); note: nearly all actives have a fitted effect of over 45% in size
In short: as §2

[9] = A CellTox Green Cytotoxicity Assay to monitor cytotoxicity in HEK293 cells - 16 hour (AID 1224888); note: nearly all actives have a fitted effect of over 35% in size
In short: as §1

[10] = qHTS RealTime-Glo MT Cell Viability Assay in HepG2 cells - 0 hour (AID 1224889); note: nearly all actives have a fitted effect of over 50% in size
In short: as §3
Potency is the fitted concentration of half-maximal effect.

Row | SMILES | Potency [1] | Potency [2] | Potency [3] | Potency [4] | Potency [5] | Potency [6] | Potency [7] | Potency [8] | Potency [9] | Potency [10]
1 | CCCCOCC1CO1 (stereo not given) | inactive and 19.5 µM (active) | inactive and 38.9 µM (active) | inactive and 43.6 µM (active) | inactive and 24.5 µM (active) | inactive | inactive | inactive | inactive and 43.6 µM (active) |  | 
2 | CCOP(=O)(OCC)OCC | inactive | inactive | inactive | inactive | inactive | inactive | inactive | inactive | inactive | 
3 | OCCOCCO | inactive | inactive | inactive | inactive | inactive |  | inactive |  | inactive | inactive
4 | CC(C)Nc1ccc(Nc2ccccc2)cc1 | 48.8 µM (active) and 49 µM (active) | inactive | 43.6 µM (active) | inactive | 54.7 µM (active) and 49 µM (active) | 17.3 µM (active) and 19.5 µM (active) | 15.4 µM (active) and 17.4 µM (active) | inactive and 49 µM (active) | 54.9 µM (active) | 
5 | O=[N+]([O-])c1ccc(Nc2ccccc2)cc1 | inactive | inactive | inactive | inactive | inactive | 44 µM (active) and 21.9 µM (active) |  |  | inactive | 
6 | CN(C)c1nc(=O)n(C2CCCCC2)c(=O)n1C | inactive | inactive | inactive | inactive | inactive |  | inactive |  | inactive | inactive
7 | Clc1ccc(C(Cl)(Cl)Cl)cc1 | inactive | inactive | inactive | inactive | inactive | inactive | inactive | inactive | inactive | 
8 | C=CC(Cl)CCl (stereo not given) | inactive | inactive | inactive | inactive | inactive | inactive | inactive | inactive | inactive | 
9 | C=C(C)C#N | inactive | inactive | inactive | inactive | inactive | inactive and 13.8 µM (active) | inactive | inactive | inactive | inactive
10 | Oc1ccc(Cl)cc1Cc1ccccc1 | 12.3 µM (active) and 22.1 µM (active) and 21.3 µM (active) | inactive | inactive and 33.1 µM (active) | inactive | 49.6 µM (active) and inactive | 21.9 µM (active) and 19.7 µM (active) | 21.9 µM (active) and 26.3 µM (active) and 21.3 µM (active) |  |  | inactive
11 | CCCCCCCC[N+](C)(CCCCCCCC)CCCCCCCC | 17.3 µM (active) and 27.6 µM (active) and 11 µM (active) | inactive | 8.69 µM (active) and 19.5 µM (active) and 13.8 µM (active) | 24.5 µM (active) and 13.8 µM (active) | 15.5 µM (active) and 21.9 µM (active) and 13.8 µM (active) | 548 nM (active) and 138 nM (active) and 2.19 µM (active) | 9.75 µM (active) and 21.9 µM (active) and 15.5 µM (active) | 21.8 µM (active) and 39 µM (active) and 21.9 µM (active) | 24.5 µM (active) and 24.6 µM (active) and 15.5 µM (active) | inactive
12 | O=C1C(Cl)=C(Cl)C(=O)c2ccccc21 | 6.19 µM (active) and 6.17 µM (active) | inactive | 15.5 µM (active) and 4.9 µM (active) | 27.6 µM (active) and inactive | 21.9 µM (active) and 6.92 µM (active) |  | 6.19 µM (active) and 7.76 µM (active) |  | 4.91 µM (active) | 
13 | COP(=S)(OC)Oc1ccc(Sc2ccc(OP(=S)(OC)OC)cc2)cc1 | inactive | inactive | inactive | inactive | inactive | inactive | inactive | inactive | inactive | 
14 | O=C(O)c1nn(Cc2ccc(Cl)cc2Cl)c2ccccc12 | inactive | inactive | inactive and 95.2 nM (active) | inactive | inactive | inactive | inactive | inactive and 95.2 nM (active) | inactive | 
15 | O=C(O)CF | inactive | inactive | inactive and 19.5 µM (active) | inactive | inactive | inactive | inactive | inactive | inactive | inactive
16 | CCCCCCCCCc1ccc(O)cc1 | inactive | inactive | 39.3 µM (active) and 34.7 µM (active) | inactive | inactive | 7.84 µM (active) and 4.9 µM (active) | 6.99 µM (active) and 4.36 µM (active) | inactive | inactive | 
17 | N#CCCCCC#N | inactive | inactive | inactive | inactive | inactive | inactive | inactive | inactive | inactive | 
18 | NN=C(N)N | inactive | inactive | inactive | inactive | inactive | inactive | inactive | inactive | inactive | 
19 | COc1ccc(CO)cc1 | inactive | inactive | inactive | inactive | inactive | inactive | inactive | inactive | inactive | 
20 | CC1(C)Cc2cccc(O)c2O1 | inactive | inactive | inactive | inactive | inactive |  | inactive |  | inactive | 
21 | CCOP(=O)(O)OCC (tested in a mixture with another compound) | inactive and 24.3 µM (active) | inactive | inactive and 38.6 µM (active) | inactive and 54.5 µM (active) | inactive and 48.6 µM (active) | inactive and 8.64 µM (active) | inactive and 54.5 µM (active) | inactive and 54.5 µM (active) |  | inactive
22 | CCOP(=S)(OCC)OP(=S)(OCC)OCC | inactive | inactive | inactive | inactive | inactive |  | inactive |  | inactive | inactive

Row | SMILES | Potency [1] | Potency [2] | Potency [3] | Potency [4] | Potency [5] | Potency [6] | Potency [7] | Potency [8] | Potency [9] | Potency [10]
23 | ClCc1ccccn1 | inactive | inactive | inactive | inactive | inactive | inactive | inactive | inactive | inactive | 
24 | CC(C)(C#N)N=NC(C)(C)C#N | inactive | inactive | inactive | inactive | inactive | inactive | inactive | inactive | inactive | inactive
25 | O=NN1CCOCC1 | inactive | inactive | inactive | inactive | inactive | inactive and 2.45 µM (active) | inactive and 7.76 µM (active) | inactive | inactive | 
26 | Clc1cccc(Cl)c1 | inactive | inactive | inactive | inactive | inactive | inactive | inactive | inactive | inactive | inactive
27 | CCC(=O)Nc1ccc(Cl)c(Cl)c1 | inactive | inactive | inactive | inactive | inactive | 44.5 µM (active) and 43.6 µM (active) |  | inactive | inactive | inactive
28 | CNC(=O)Oc1cccc2c1OC(C)(C)C2 | inactive | inactive | inactive | inactive | inactive | inactive | inactive | inactive | inactive | 
29 | Clc1ccccc1-c1nnc(-c2ccccc2Cl)nn1 | inactive | inactive | inactive | inactive | inactive | inactive | inactive | inactive | inactive | 
30 | CCNc1nc(Cl)nc(NC(C)(C)C#N)n1 | inactive | inactive | inactive | inactive | inactive | inactive | inactive | inactive | inactive | 
31 | C[C@]12CCC(=O)C=C1CC[C@@H]1[C@@H]2CC[C@@]2(C)[C@H]1CC[C@]2(C)O | 44 µM (active) and inactive | 19.7 µM (active) and inactive | 22.1 µM (active) | 44 µM (active) and inactive | inactive | 19.7 µM (active) | inactive |  |  | 14.3 µM (active) and 9.52 µM (active)
32 | CS(=O)(=O)NC(=O)c1cc(Oc2ccc(C(F)(F)F)cc2Cl)ccc1[N+](=O)[O-] | inactive | inactive | inactive | inactive | inactive | inactive | inactive | inactive | inactive | inactive
33 | O=[N+]([O-])/N=C1\NCCN1Cc1ccc(Cl)nc1 | inactive | inactive | inactive | inactive | inactive | inactive | inactive | inactive | inactive | 
34 | N#Cc1nn(-c2c(Cl)cc(C(F)(F)F)cc2Cl)c(N)c1S(=O)C(F)(F)F (stereo not given) | inactive | inactive | inactive | inactive | inactive | 19.6 µM (active) | 19.6 µM (active) | inactive | inactive | inactive
35 | CCOP(=S)(OCC)SCn1c(=O)oc2cc(Cl)ccc21 | inactive | inactive | inactive | inactive | inactive |  | 26.3 µM (active) and 15.5 µM (active) | inactive | inactive | inactive
36 | CCCCOC(=O)COC(=O)c1ccccc1C(=O)OCCCC | inactive | inactive | inactive | inactive | inactive |  | inactive | inactive | inactive | inactive
37 | ClC(Cl)(Cl)c1ccccc1 | inactive | inactive | inactive | inactive | inactive |  | inactive | inactive | inactive | inactive
38 | Nc1ccc2ccccc2c1 | inactive | inactive | inactive | inactive | inactive |  | inactive |  | inactive | inactive
39 | C[N+](C)(C)CC(=O)[O-] | inactive | inactive | inactive | inactive | inactive |  | inactive |  | inactive | inactive
40 | Cn1c(-c2ccccc2)cc(-c2ccccc2)[n+]1C | inactive | inactive | inactive | inactive | inactive |  | inactive | inactive | inactive | 
41 | Nc1ccc([N+](=O)[O-])cc1N | inactive | inactive | inactive | inactive | inactive |  | inactive |  | inactive | inactive
42 | COP(=S)(OC)SCn1nnc2ccccc2c1=O | inactive | inactive | inactive | inactive | inactive |  |  | inactive | inactive | inactive
43 | O=S(=O)(O)C(F)(F)C(F)(F)C(F)(F)C(F)(F)C(F)(F)C(F)(F)C(F)(F)C(F)(F)F | 33 µM (active) and inactive and 21.9 µM (active) | inactive | 18.6 µM (active) and inactive | 37 µM (active) and inactive and 11 µM (active) | inactive |  | inactive | inactive |  | 
